Measurements reported in PubChem BioAssay (EPA / NIEHS).
Records with an inconclusive call do not appear. Calls of active or inactive are those of the source. The calls were made as follows, unless noted: active = hit-call score of the fitted dose curve at least 0.9, where 1 is the maximum; inconclusive = response in the unintended direction; inactive = score below 0.9.

Key:
[1] = Tanguay_ZF_120hpf_PE_legacy: (Legacy) Oregon State University Tanguay Lab 120 Hour Post-fertilization zebrafish Assay for Pericardial Edema (AID 2283640)
Method in brief: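 Tropical 5D wild-type zebrafish embryos were statically exposed until 120 hpf at 28C, with 0.64% DMSO final. Pericardial edema was scored by brightfield as present or absent; endpoints were not scored in dead embryos.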

[2] = Tanguay_ZF_120hpf_BRAI_legacy: (Legacy) Oregon State University Tanguay Lab 120 Hour Post-fertilization zebrafish Assay for Brain Malformation (AID 2283641)
Method in brief: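 Tropical 5D wild-type zebrafish embryos exposed statically until 120 hpf at 28C, 0.64% DMSO final, sealed and dark. Brain malformation scored present/absent by brightfield at 120 hpf; dead embryos excluded. Trimethyltin chloride 5uM positive control.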

[3] = Tanguay_ZF_120hpf_SOMI_legacy: (Legacy) Oregon State University Tanguay Lab 120 Hour Post-fertilization zebrafish Assay for Somite Malformation (AID 2283647)
Method in brief: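 Dechorionated Tropical 5D wild-type zebrafish embryos, one per well from 6 hpf, statically exposed at 28C to 120 hpf in 0.64% DMSO; somite malformation scored present/absent by brightfield; trimethyltin 5 uM positive control; dead embryos not scored.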

[4] = Tanguay_ZF_120hpf_PFIN_legacy: (Legacy) Oregon State University Tanguay Lab 120 Hour Post-fertilization zebrafish Assay for Pectoral Fin Malformation (AID 2283648);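 also: each larva judged yes or no for fin defect by brightfield with dead larvae skipped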
Method in brief: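 Scoring of pectoral fin malformation was binary, made at 120 hpf on larvae exposed statically from 6 hpf after enzymatic chorion removal. Activity was fitted upward relative to DMSO controls at 0.64% (vol/vol).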

[5] = Tanguay_ZF_120hpf_CFIN_legacy: (Legacy) Oregon State University Tanguay Lab 120 Hour Post-fertilization zebrafish Assay for Caudal Fin Malformation (AID 2283649)
Method in brief: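 Dechorionated Tropical 5D wild-type embryos, one per well from 6 hpf, static exposure to 120 hpf at 28C in 0.64% DMSO. Caudal fin malformation scored by brightfield as present/absent; not scored in dead embryos.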

[6] = Tanguay_ZF_120hpf_PIG_legacy: (Legacy) Oregon State University Tanguay Lab 120 Hour Post-fertilization zebrafish Assay for Pigmentation Malformation (AID 2283650)
Method in brief: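 Endpoint is incidence of abnormal pigmentation at 120 hpf in dechorionated 5D zebrafish exposed singly from 6 hpf at 28C, DMSO vehicle at 0.64%. Embryos dying by 24 or 120 hpf are excluded from scoring.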

[7] = Tanguay_ZF_120hpf_CIRC_legacy: (Legacy) Oregon State University Tanguay Lab 120 Hour Post-fertilization zebrafish Assay for Circulatory Malformation (AID 2283651)
Method in brief: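 Embryos are dechorionated at 4 hpf, plated one per well at 6 hpf, then held under static exposure at 28C until 120 hpf. Malformations are recorded as binary calls; mortality excludes other endpoints.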

[8] = Tanguay_ZF_120hpf_SWIM_legacy: (Legacy) Oregon State University Tanguay Lab 120 Hour Post-fertilization zebrafish Assay for Swim Bladder Malformation (AID 2283654);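 also: swim bladder malformation in each larva scored yes or no under brightfield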
Method in brief: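 Static waterborne exposure of single dechorionated Tropical 5D zebrafish embryos, 6–120 hpf, 28C, 0.64% DMSO final. Read-out: swim bladder malformation, present/absent, relative to DMSO negative control; trimethyltin chloride 5uM served as positive control.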

[9] = Tanguay_ZF_120hpf_TRUN_legacy: (Legacy) Oregon State University Tanguay Lab 120 Hour Post-fertilization zebrafish Assay for Truncated Body (AID 2283655)
Method in brief: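 Dechorionated Tropical 5D wild-type embryos placed singly from 6 hpf and statically exposed to 120 hpf at 28C, final DMSO 0.64%. Truncated body scored as present/absent by brightfield; not scored in dead embryos.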

[10] = Tanguay_ZF_120hpf_NC_legacy: (Legacy) Oregon State University Tanguay Lab 120 Hour Post-fertilization zebrafish Assay for Notochord and Tail Malformation (AID 2283656)
Method in brief: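 Binary scoring of notochord distortion by brightfield microscopy; embryos dying were not scored. Wild-type Tropical 5D embryos, chorion removed, exposed singly and statically from 6 to 120 hpf, 28C, sealed, 0.64% DMSO.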

[11] = test system: Thyroperoxidase (TPO), gene 54314; assay: CCTE_Simmons_AUR_rTPO: CCTE's Amplex UltraRed Assay for Thyroperoxidase (TPO) Inhibition, Simmons Lab (AID 2283662);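 also: potency for loss of signal meaning inhibition of peroxidase activity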
Method in brief: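 Rat thyroid microsomes (5 ug protein) with 25 uM Amplex UltraRed and 300 uM H2O2 in 200 mM phosphate buffer, 30 min at 37C in dark; fluorescence 544/590 nm. Eight concentrations, 5 nM–87.5 uM final, 0.5% DMSO, triplicate biological replicates.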

[12] = CCTE_Simmons_CellTiterGLO_HEK293T: Viability Assessment in CCTE's Assays for Thyroperoxidase (TPO) Inhibition, Simmons Lab (AID 2283665);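 as to AC50: cells exposed to compound for 24 h before readout; actives reduce ATP signal below DMSO vehicle meaning cytotoxicity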
Method in brief: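 Cells were seeded overnight, then exposed to an eight-point series up to 87.5 uM final for 24 hours. CellTiter-Glo reagent was added and luminescence read after 20 min, giving ATP-based viability versus DMSO.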

[13] = Tanguay_ZF_120hpf_TR_legacy: (Legacy) Oregon State University Tanguay Lab 120 Hour Post-fertilization zebrafish Assay for Touch Response (AID 2283667)
Method in brief: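 Readout is presence or absence of touch response in 120 hpf zebrafish larvae, assessed by brightfield observation after continuous static exposure at 28C. Final vehicle was 0.64% (vol/vol) DMSO.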

[14] = CCTE_Padilla_ZF_144hpf_TERATOSCORE: (Legacy) CCTE's 144 Hour Post-fertilization zebrafish Assay Teratoscore, Padilla Lab (AID 2283679; active = hit-call score of the fitted dose curve at least 0.9, where 1 is the maximum; inactive = score below 0.9;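 as to AC50: zebrafish embryos with chorions exposed by immersion from 6-8 hpf to 5 dpf with daily renewal; teratogenicity score from eye scoring of death hatching and malformations at 144 hpf; higher score means more developmental defects relative to DMSO baseline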)
Method in brief: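 Larvae scored by eye at 144 hpf for death, hatching and malformations after a day in clean Hanks'. Before that, daily-renewed exposure at 80 uM (0.4% DMSO, 26C) from roughly 6-8 hpf through 5 dpf, 4 embryos per chemical.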

[15] = STM_H9_OrnithineISnorm_perc: Stemina devTOX quickPredict H9 human embryonic stem cell (hESC)-based Assay for Ornithine (ORN) Metabolite Biomarker, Normalized (AID 2283712; active = hit-call score of the fitted dose curve at least 0.9, where 1 is the maximum; inactive = score below 0.9;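 also: ornithine released into spent medium during last day measured by mass spectrometry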)
Method in brief: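 Ornithine secreted by H9 hESCs after 72h compound treatment (daily media/compound renewal) was quantified in final-day media by UPLC-HRMS. Values are isotope-standard-normalized, expressed relative to 0.1% DMSO, fitted in positive direction.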

Measured: AC50

O=c1c(O)c(-c2ccc(O)c(O)c2)oc2cc(O)cc(O)c12
active: [11] 182 nM | [12] 27100 nM
inactive: all other assays above

CC(C)c1ccc(C(=O)N=C(N)N)cc1S(C)(=O)=O
not listed: [10] | [11] | [12] | [14] | [15]
inactive: all other assays above

CCCCCC(=O)O
not listed: [11] | [12] | [14] | [15]
inactive: all other assays above

COCCOCCOC
not listed: [11] | [12]
inactive: all other assays above

Cc1ccc2ncccc2c1
not listed: [7] | [11] | [12] | [14] | [15]
inactive: all other assays above

CCOC(=O)CCC(=O)OCC
not listed: [11] | [12] | [13] | [14] | [15]
inactive: all other assays above

Cc1cc(NC(=O)C(=O)O)cc(C)c1Oc1ccc(O)c2c1CCC2
active: [2] 546 nM | [4] 499 nM | [6] 3.39 nM | [11] 5070 nM | [14] 657 nM
not listed: [7]
inactive: all other assays above

Oc1ccc2c(c1)OC[C@@H](N1CCC(O)(c3ccc(F)cc3)CC1)[C@H]2O
active: [14] 1460 nM
not listed: [11] | [12] | [15]
inactive: all other assays above

Cc1cc(=O)[nH]c(=S)[nH]1
active: [11] 593 nM
not listed: [7] | [14] | [15]
inactive: all other assays above
